Assay [1] can be described thus: qHTS assay to identify small molecule antagonists of the glucocorticoid receptor (GR) signaling pathway - cell viability counter screen (AID 720693). Further: nearly all actives have a fitted effect of over 55% in size. Further: potency means the concentration at half of the fitted maximal effect. In general terms: In qHTS, concentration-response curves come from the screen itself.
The nature of assay [2]: qHTS assay for identifying genotoxic compounds that show differential cytotoxicity against isogenic chicken DT40 cell lines with known DNA damage response pathways - wild type cell line (AID 743012). Further: nearly all actives have a fitted effect of over 60% in size. Further: potency means the concentration at half of the fitted maximal effect. In outline: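 Viability by ATP luminescence (CellTiter-Glo, 30 min RT) after 40 h compound treatment at 37 C/5% CO2, using 300 parental DNA repair-proficient DT40 cells per well.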

Assay [3] can be described thus: qHTS assay for identifying genotoxic compounds that show differential cytotoxicity against isogenic chicken DT40 cell lines with known DNA damage response pathways - Rev3 mutant cell line (AID 743014). Further: nearly all actives have a fitted effect of over 55% in size. Further: potency means the concentration at half of the fitted maximal effect.
The nature of assay [4]: qHTS assay for identifying genotoxic compounds that show differential cytotoxicity against isogenic chicken DT40 cell lines with known DNA damage response pathways - Rad54/Ku70 mutant cell line (AID 743015). Further: nearly all actives have a fitted effect of over 60% in size. Further: potency means the concentration at half of the fitted maximal effect.
Assay [5] is described as follows: qHTS assay to identify small molecule antagonists of the androgen receptor (AR) signaling pathway - cell viability counter screen (AID 743033; further: nearly all actives have a fitted effect of over 45% in size; further: potency means the concentration at half of the fitted maximal effect).
A short description of assay [6]: qHTS assay to identify small molecule antagonists of the androgen receptor (AR) signaling pathway using the MDA cell line - cell viability counter screen (AID 743041; further: nearly all actives have a fitted effect of over 45% in size; further: potency means the concentration at half of the fitted maximal effect). In outline:
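Viability read by CellTiter-Fluor fluorescence in the same wells as the antagonist screen, added after 15.5 h of a 16 h, 37C exposure. Human breast carcinoma MDA-kb2 AR-luc cells, compounds co-dosed with agonist R1881.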

A short description of assay [7]: qHTS assay to identify small molecule antagonists of the thyroid receptor (TR) signaling pathway - cell viability counter screen (AID 743064). Further: nearly all actives have a fitted effect of over 50% in size. Further: potency means the concentration at half of the fitted maximal effect. Summed up: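 GH3.TRE-Luc rat pituitary cells dosed after 4 hr plating, co-stimulated with T3 at 1 nM final, incubated 23.5 h at 37 C. Viability measured in the same wells by CellTiter-Fluor fluorescence after 30 min further at 37 C.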

The nature of assay [8]: qHTS assay to identify small molecule antagonists of the thyroid receptor (TR) signaling pathway (AID 743065). Further: nearly all actives have a fitted effect of over 55% in size. Further: potency means the concentration at half of the fitted maximal effect. Summed up:
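Antagonism measured as loss of luciferase signal in GH3 cells stably carrying a TRE-luciferase reporter, co-treated with compound and T3 (1 nM final) for 23.5 h at 37 C. Viability was read in the same well by CellTiter-Fluor.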

The nature of assay [9]: qHTS assay to identify small molecule antagonists of the estrogen receptor alpha (ER-alpha) signaling pathway - cell viability counter screen (AID 743074; calls by dose curve;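 further: HEK293 cells carrying ER-alpha-UAS-bla reporter stimulated with 17beta-estradiol; nearly all actives have a fitted effect of over 45% in size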; further: potency means the concentration at half of the fitted maximal effect).
The nature of assay [10]: qHTS assay to identify small molecule antagonists of the estrogen receptor alpha (ER-alpha) signaling pathway using the BG1 cell line (AID 743080; calls by dose curve;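 further: BG1 cells stimulated with 17beta-estradiol alongside compound; nearly all actives have a fitted effect of over 25% in size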; further: potency means the concentration at half of the fitted maximal effect). Summed up: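 BG1-Luc-4E2 cells (endogenous full-length ER-alpha, 4xERE luciferase) hormone-starved 5 days in charcoal-stripped FBS, plated 4,000/well for 24 h, then compound plus 17beta-estradiol for 21.5 h at 37 C; ONE-Glo luminescence read.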

The target in a further assay is Aromatase (Homo sapiens) (UniProt P11511). The assay can be described thus: qHTS assay to identify aromatase inhibitors (AID 743083). Further: nearly all actives have a fitted effect of over 55% in size. Further: potency means the concentration at half of the fitted maximal effect.
Aromatase (Homo sapiens), sequence (P11511 whole entry, looked up): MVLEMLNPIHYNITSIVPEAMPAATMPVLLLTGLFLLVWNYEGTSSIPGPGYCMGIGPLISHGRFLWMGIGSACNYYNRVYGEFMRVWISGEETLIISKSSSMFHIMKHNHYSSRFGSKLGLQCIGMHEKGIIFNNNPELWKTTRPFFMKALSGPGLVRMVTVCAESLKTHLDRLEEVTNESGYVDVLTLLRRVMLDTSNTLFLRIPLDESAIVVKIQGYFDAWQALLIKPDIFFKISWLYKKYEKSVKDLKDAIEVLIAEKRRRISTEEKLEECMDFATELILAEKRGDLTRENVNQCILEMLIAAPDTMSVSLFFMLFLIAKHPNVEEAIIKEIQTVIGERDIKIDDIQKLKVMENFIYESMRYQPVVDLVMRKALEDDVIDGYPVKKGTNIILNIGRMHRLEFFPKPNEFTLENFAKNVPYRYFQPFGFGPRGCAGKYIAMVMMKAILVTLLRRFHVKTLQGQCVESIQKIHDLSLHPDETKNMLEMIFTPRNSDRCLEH
A short description of assay [11]: qHTS assay to identify aromatase inhibitors - cell viability counter screen (AID 743084). Further: potency means the concentration at half of the fitted maximal effect.
Assay [12] deals with thyroid hormone receptor (rat, GH3 cells). The assay can be described thus: qHTS assay to identify small molecule agonists of the thyroid receptor (TR) signaling pathway (AID 743066; calls by dose curve).
The nature of assay [13]: qHTS assay to identify small molecule antagonists of the estrogen receptor alpha (ER-alpha) signaling pathway using the BG1 cell line - cell viability counter screen (AID 743081).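 Further: compound given together with 17beta-estradiol as the ER stimulus; nearly all actives have a fitted effect of over 45% in size.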 Further: potency means the concentration at half of the fitted maximal effect.
In assay [14] the target is Estrogen receptor (Homo sapiens) (UniProt P03372). Briefly: qHTS assay to identify small molecule antagonists of the estrogen receptor alpha (ER-alpha) signaling pathway (AID 743069; active means well fitted curve in the direction sought with a large enough effect in the signal ratio in the repeat runs, not every such curve was filed as active; the % refers to the signal ratio; further: potency means the concentration at half of the fitted maximal effect). Summed up: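 Antagonist mode: compounds in DMSO were co-added with 17beta-estradiol to ER-alpha-bla HEK293 cells (2% charcoal-stripped serum) and left 18 h at 37C. Reporter inhibition was measured as FRET fluorescence after 2 h LiveBLAzer substrate at room temperature.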
Estrogen receptor (Homo sapiens), sequence (P03372 whole entry, looked up): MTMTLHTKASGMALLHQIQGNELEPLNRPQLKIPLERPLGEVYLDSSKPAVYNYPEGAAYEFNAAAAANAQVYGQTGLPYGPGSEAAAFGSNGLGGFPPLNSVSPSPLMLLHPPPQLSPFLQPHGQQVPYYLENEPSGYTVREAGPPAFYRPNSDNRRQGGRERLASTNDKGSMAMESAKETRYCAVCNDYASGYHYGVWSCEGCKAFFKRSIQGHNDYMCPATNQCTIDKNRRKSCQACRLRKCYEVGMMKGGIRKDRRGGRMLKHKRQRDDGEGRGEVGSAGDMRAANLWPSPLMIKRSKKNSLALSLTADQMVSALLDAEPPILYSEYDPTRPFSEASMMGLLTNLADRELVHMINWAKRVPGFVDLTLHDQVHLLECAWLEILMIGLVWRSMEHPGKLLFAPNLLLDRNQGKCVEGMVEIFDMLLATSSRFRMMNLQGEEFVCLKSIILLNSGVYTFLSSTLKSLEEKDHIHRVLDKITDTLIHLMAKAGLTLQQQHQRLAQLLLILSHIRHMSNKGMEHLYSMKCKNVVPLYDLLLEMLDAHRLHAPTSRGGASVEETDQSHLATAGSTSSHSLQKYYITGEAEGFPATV

Assay [15] shares this target. The assay can be described thus: qHTS assay to identify small molecule agonists of the estrogen receptor alpha (ER-alpha) signaling pathway (AID 743075; calls by dose curve;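 further: HEK293 GripTite cells with ER-alpha and UAS-driven beta-lactamase reporter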). The conditions noted are these: HEK293 ER-alpha-UAS-bla, beta-lactamase FRET ratio, 18 h; activation: at 70.1 µM (top of the series).
Assay [16] shares this target. The assay can be described thus: qHTS assay to identify small molecule agonists of the estrogen receptor alpha (ER-alpha) signaling pathway using the BG1 cell line (AID 743079). Further: nearly all actives have a fitted effect of over 20% in size. The conditions noted are these: BG1Luc4E2 cells, ERE-luciferase agonist, 22 h.

Several values for one entry are separate records, joined by “and”; a condition that tells them apart may be missing. Equal entries are not always repeated. Inconclusive results are not listed. A number with no mark means an inactive call. Activity calls are given as the source filed them. Unless noted, the call rests on the fitted dose curve; in most records, active means well fitted curve in the direction sought with a large enough effect in the repeat runs; inconclusive means weak or mixed curves; inactive means no such curve, though single readings can be large; an effect the other way counts as inactive or inconclusive.
On the % scale 0 is the no-effect control and ±100 the full control effect.

With `CCC1=C[C@@H]2CN(C1)Cc1c([nH]c3ccccc13)[C@@](C(=O)OC)(c1cc3c(cc1OC)N(C)[C@H]1[C@@](O)(C(=O)OC)[C@H](OC(C)=O)[C@]4(CC)C=CCN5CC[C@]31[C@@H]54)C2`, the Potency entry (in assay [1]; in assay [5]; in assay [6]; in [9]; in assay [10]; with Aromatase (Homo sapiens)) was “inactive” throughout. The Potency result in [11] is “inactive”. Moreover, the Potency is 0.075 µM (active) in assay [2]; 0.0841 µM (active) in [3]; 0.119 µM (active) in assay [4]; 4.73 µM (active) in [7]; 1.88 µM (active) in [8].
In the case of `COc1cc(-c2ccc(N=C=O)c(OC)c2)ccc1N=C=O`, the Potency result in assay [1], in assay [2], in assay [3], in [4], in [5] and in assay [6] was “inactive” each time. Further, the Potency entry (in assay [7]; in [8]; in assay [12]; in assay [9]; in assay [13]; with Aromatase (Homo sapiens)) was “inactive” each time. Besides, the Potency result in assay [11] is “inactive”.
For `C1CCCC1`, the Potency result in [1], in [2], in assay [3], in [4], in [5] and in assay [6] was “inactive” in each case. The Potency result (in assay [7]; in assay [8]; in [12]; in assay [9]; in assay [13]; with Aromatase (Homo sapiens)) was “inactive” each time. Moreover, the Potency entry in assay [11] is “inactive”.
For the molecule `CCCCCOC(=O)CCCC`, the Potency entry in assay [1], in assay [2], in [3], in assay [4], in [5] and in [6] was “inactive” throughout. The Potency result in [8], in assay [12], in [14], in [9], in [15] and in [10] was “inactive” throughout. Also, the Potency result (in assay [13]; with Aromatase (Homo sapiens); in [11]) was “inactive” in each case. Also, in assay [16] (at 70.3 µM (top of the series)), the activation was -1.52%.
In the case of `Cc1cccc(CN2CCN(C(c3ccccc3)c3ccc(Cl)cc3)CC2)c1` (stereo not drawn), the Potency entry in assay [1], in assay [5], in assay [6], in [14], in assay [9] and in assay [15] was “inactive” in each case. For the same molecule, the Potency entry (in assay [10]; in [13]; with Aromatase (Homo sapiens); in [11]) was “inactive” throughout. Further, the Potency is 9.02 µM (active) in assay [2], 5.07 µM (active) in assay [3] and 9.02 µM (active) in assay [4]. In addition, the activation in assay [16] (at 32.5 µM (top of the series)) is -3.05%.
For the molecule `CCCCCCCC[P+](CCCCCCCC)(CCCCCCCC)CCCCCCCC`, the Potency in [1] was 6.13 µM (active); in assay [2], 5.42 µM (active); in [3], 5.42 µM (active); in [4], 5.42 µM (active); in [5], 0.971 µM (active); in assay [6] it was 6.08 µM (active). Further, the Potency in assay [7] was 4.3 µM (active); in [8], 3.05 µM (active); in assay [14], 21.7 µM [cytotoxic] (active); in assay [9] it was 15.4 µM (active); in [10], 1.71 µM (active); in assay [13], 8.58 µM (active). For the same molecule, the Potency with Aromatase (Homo sapiens) is 1.53 µM (active); in [11] it was 9.63 µM (active).
In the case of `CC(C)(C)c1ccc(C(=O)O)cc1`, the Potency entry in assay [1], in [2], in assay [3], in [4], in assay [5] and in assay [6] was “inactive” throughout. Also, the Potency entry (in assay [7]; in assay [8]; in assay [12]; in assay [9]; in [13]; with Aromatase (Homo sapiens)) was “inactive” each time. Besides, in assay [11], the Potency result was “inactive”.
In the case of `CCC(N)(CO)CO`, the Potency entry in assay [1], in assay [2], in assay [3], in assay [4], in assay [5] and in assay [6] was “inactive” in each case. Moreover, the Potency result in [8], in [12], in assay [14], in assay [9], in [15] and in assay [10] was “inactive” in each case. The Potency result (in [13]; with Aromatase (Homo sapiens); in [11]) was “inactive” in each case. Further, in [16] (at 95 µM (top of the series)), the activation is -5.95%.
`NC(=O)CC[C@@H]1NC(=O)[C@H](Cc2ccccc2)NC(=O)[C@H](Cc2ccc(O)cc2)NC(=O)CCSSC[C@@H](C(=O)N2CCC[C@H]2C(=O)N[C@@H](CCCN=C(N)N)C(=O)NCC(N)=O)NC(=O)[C@H](CC(N)=O)NC1=O`: the Potency result in assay [1], in assay [2], in [3], in [4], in assay [5] and in [6] was “inactive” each time. The Potency result (in assay [9]; in assay [13]; with Aromatase (Homo sapiens); in assay [11]) was “inactive” throughout.
Take `Cc1c(C)c2c(c(C)c1OC(=O)CCC(=O)O)CC[C@@](C)(CCC[C@H](C)CCC[C@H](C)CCCC(C)C)O2`: the Potency in [1] was 26.8 µM (active). In addition, the Potency entry in assay [2], in assay [3], in assay [4], in assay [5], in assay [6] and in assay [8] was “inactive” in each case. The Potency result (in [12]; in assay [9]; in [13]; in the assay with Aromatase (Homo sapiens); in assay [11]) was “inactive” each time.
Take `C[C@H](CCC(=O)O)[C@H]1CC[C@H]2[C@@H]3CC[C@@H]4C[C@H](O)CC[C@]4(C)[C@H]3CC[C@]12C`: the Potency result in assay [1], in assay [2], in assay [3], in assay [4], in assay [5] and in assay [6] was “inactive” throughout. Further, the Potency entry (in [12]; in assay [15]; in assay [10]; in [13]; with Aromatase (Homo sapiens); in assay [11]) was “inactive” throughout. The Potency was 27.2 µM (active) and 54.5 µM (active) in assay [7]; 17.2 µM (active) and 30.6 µM (active) in assay [8]; 54.9 µM (active) in assay [9]. Besides, the activation in assay [16] (at 70.3 µM (top of the series)) is -1.63% and -14.3%.
For the molecule `c1ccc(CSCc2ccccc2)cc1`, the Potency result in [1], in [2], in [3], in assay [4], in assay [5] and in assay [6] was “inactive” each time. In addition, the Potency entry (in [7]; in assay [8]; in [12]; in [9]; in assay [13]; with Aromatase (Homo sapiens)) was “inactive” each time. Also, in [11], the Potency result was “inactive”.
`N/C(=N\N=C\c1ccc(Cl)cc1)N/N=C/c1ccc(Cl)cc1`: the Potency result in assay [1], in assay [2], in assay [3], in assay [4], in assay [5] and in [6] was “inactive” in each case. Also, the Potency entry in [12], in assay [14], in assay [9], in [15], in assay [10] and in assay [13] was “inactive” each time. The Potency entry (with Aromatase (Homo sapiens); in [11]) was “inactive” in each case. In addition, the Potency in assay [8] is 29.8 µM (active). In addition, the activation in assay [16] (at 70.3 µM (top of the series)) was -3.33%.

These data come from PubChem BioAssay (Tox21).
